Among the data in PubChem BioAssay (EPA / NIEHS) are AC50 and outcome values, retold here.

Molecules are shown by their SMILES. Records with an inconclusive call do not appear. Active and inactive are the calls of the source. How the source made its calls, unless noted: active means hit-call score of the fitted dose curve at least 0.9, where 1 is the maximum; inactive means score below 0.9.

The AC50 is the concentration giving half of the maximal activity seen.

Experiment [1] relates to Brachyury (BRA) Protein Expression, Deisenroth Lab, TBXT (gene 6862). Put plainly: CCTE_Deisenroth_DEVTOX-GLR_legacy_Bra: (Legacy) CCTE's DevTox GLR-Endo Assay Evaluation of Brachyury (BRA) Protein Expression, Deisenroth Lab (AID 2284329). In a few lines:
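Human pluripotent RUES2-GLR line was exposed twice during 48 h differentiation to a 10-point series, 1 nM - 200 uM. Fraction of Bra-positive cells was scored by imaging against pluripotent baseline and fitted after 0.2% DMSO subtraction.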

A short description of experiment [2]: CCTE_Deisenroth_DEVTOX-GLR_legacy_CellCount: (Legacy) Viability Assessment in CCTE's DevTox GLR-Endo Assay, Deisenroth Lab (AID 2284331). As to conditions: actives raise or lower the signal. In a few lines:
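RUES2-GLR human pluripotent cells were seeded 24 h, then differentiated 48 h with two compound doses at 24 h intervals (10-point, 1 nM - 200 uM). Fixed nuclei were imaged and counted; bidirectional fitting versus 0.2% DMSO.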

The subject of experiment [3] is SRY-box transcription factor 17 (SOX17) Protein Expression, Deisenroth Lab, SOX17 (gene 64321). Put plainly: CCTE_Deisenroth_DEVTOX-GLR_legacy_Sox17: (Legacy) CCTE's DevTox GLR-Endo Assay Evaluation of SRY-box transcription factor 17 (SOX17) Protein Expression, Deisenroth Lab (AID 2284341). As to conditions: actives raise or lower the signal. In a few lines: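 Percent SOX17-positive cells, scored by high-content imaging as mean intensity exceeding pluripotent-control median by 5x BMAD, divided by cell count. Human RUES2-GLR endoderm differentiation, 48 h, two exposures 24 h apart, 1 nM–200 uM; DMSO-referenced bidirectional fitting.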

Experiment [4] concerns SRY-box transcription factor 2 (SOX2) Protein Expression, Deisenroth Lab, SOX2 (gene 6657). The experiment in a line: CCTE_Deisenroth_DEVTOX-GLR_legacy_Sox2: (Legacy) CCTE's DevTox GLR-Endo Assay Evaluation of SRY-box transcription factor 2 (SOX2) Protein Expression, Deisenroth Lab (AID 2284346). In a few lines:
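hPSC RUES2-GLR, 384-well; 24 h seed → 48 h endoderm differentiation, 2 doses q24h, 1 nM–200 uM. Fix, nuclear dye, 5 fields/well. Sox2+ cells/cell count; cell positive if >5x BMAD over endoderm ctrl; gain direction vs DMSO.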

The test system is the same in experiment [5]. The experiment in a line: CCTE_Deisenroth_DEVTOX-GLR_Endo_SOX2: CCTE's DevTox GLR-Endo Assay Evaluation of SRY-box transcription factor 2 (SOX2) Protein Expression, Deisenroth Lab (AID 2284412; active means hit-call score of the fitted dose curve at least 0.9, where 1 is the maximum). The method in brief: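 RUES2-GLR human pluripotent cells were seeded 24 h, then differentiated 48 h with two chemical exposures 24 h apart. Cells were fixed, nuclei stained and imaged by high-content microscopy. Endpoint is %SOX2+ cells over cell count, minus 0.2% DMSO control; 10-point series 1 nM–200 uM.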

Experiment [6] concerns SRY-box transcription factor 17 (SOX17) Protein Expression, Deisenroth Lab, SOX17 (gene 64321). Put plainly: CCTE_Deisenroth_DEVTOX-GLR_Endo_SOX17: CCTE's DevTox GLR-Endo Assay Evaluation of SRY-box transcription factor 17 (SOX17) Protein Expression, Deisenroth Lab (AID 2284413). The method in brief:
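Seed RUES2-GLR cells 24 h; start endoderm differentiation; dose at 0 and 24 h (1 nM - 200 uM, 10 points); fix at 48 h, stain nuclei, image 5 fields/well; compute SOX17+/total cells vs 0.2% DMSO.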

Experiment [7] concerns Brachyury (BRA) Protein Expression, TBXT (gene 6862). Put plainly: CCTE_Deisenroth_DEVTOX-GLR_Endo_BRA: CCTE's DevTox GLR-Endo Assay Evaluation of Brachyury (BRA) Protein Expression, Deisenroth Lab (AID 2284417). The method in brief: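 Endpoint is the fraction of BRA reporter-positive cells over total nuclei, corrected by subtracting the 0.2% DMSO value. Chemicals (1 nM - 200 uM, 10 points) were dosed twice during 48 h differentiation of RUES2-GLR cells, read by imaging.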

A short description of experiment [8]: CCTE_Deisenroth_DEVTOX-GLR_Endo_CellCount: Viability Assessment in CCTE's DevTox GLR-Endo Assay, Deisenroth Lab (AID 2284420). The method in brief: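 Measured 48 h after dosing: fluorescent nuclei counted by imaging in human RUES2-GLR cells under defined differentiation media, tested at 1 nM - 200 uM. Values are percent cell-count change relative to 0.2% DMSO.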

Experiment [9] deals with SRY-box transcription factor 17 (SOX17) Protein Expression, Deisenroth Lab, SOX17 (gene 64321). Put plainly: CCTE_Deisenroth_DEVTOX-GLR_Pluri_SOX17: CCTE's DevTox GLR-Pluri Assay Evaluation of SRY-box transcription factor 17 (SOX17) Protein Expression, Deisenroth Lab (AID 2284427; active means hit-call score of the fitted dose curve at least 0.9, where 1 is the maximum). The method in brief: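 Using an inducible fluorescent SOX17 reporter in human pluripotent RUES2-GLR cells, compounds (1 nM - 200 uM) were given twice over 48 h differentiation. Percent SOX17+ cells minus DMSO control came from high-content image analysis.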

The test system of experiment [10] is SRY-box transcription factor 2 (SOX2) Protein Expression, Deisenroth Lab, SOX2 (gene 6657). Put plainly: CCTE_Deisenroth_DEVTOX-GLR_Pluri_SOX2: CCTE's DevTox GLR-Pluri Assay Evaluation of SRY-box transcription factor 2 (SOX2) Protein Expression, Deisenroth Lab (AID 2284428). In a few lines:
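Percent SOX2+ RUES2-GLR cells, determined by fluorescence microscopy after 48 h and two 24-h-interval chemical exposures spanning 1 nM–200 uM, served as the endpoint. Values are expressed relative to 0.2% DMSO; total cell counts assessed viability.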

Experiment [11] deals with Brachyury (BRA) Protein Expression, Deisenroth Lab, TBXT (gene 6862). Put plainly: CCTE_Deisenroth_DEVTOX-GLR_Pluri_BRA: CCTE's DevTox GLR-Pluri Assay Evaluation of Brachyury (BRA) Protein Expression, Deisenroth Lab (AID 2284429; active means hit-call score of the fitted dose curve at least 0.9, where 1 is the maximum). The method in brief: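 An inducible fluorescent BRA reporter in RUES2-GLR cells tracks mesoderm differentiation. Compounds (10 concentrations, 1 nM - 200 uM) are dosed twice within a 48-h differentiation. The endpoint subtracts the 0.2% DMSO control from percent BRA+ cells.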

Experiment [12] can be described thus: CCTE_Deisenroth_DEVTOX-GLR_Pluri_CellCount: Viability Assessment in CCTE's DevTox GLR-Pluri Assay Evaluation of Total Cell Counts, Deisenroth Lab (AID 2284430). The method in brief: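 RUES2-GLR human pluripotent cells, seeded 24 h, then differentiated 48 h with two chemical exposures 24 h apart; 10-point series 1 nM - 200 uM. Fixed, nuclear-stained, imaged (5 fields/well); nuclei count as % change vs 0.2% DMSO.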

The nature of experiment [13]: CCTE_Deisenroth_AIME_96WELL_CTox_Active: Cytotoxicity Assessment (CTOX) in CCTE's 96-well Estrogen Receptor Transactivation Assay with AIME metabolic competence (metabolism positive), Deisenroth Lab (AID 2284028; active means hit-call score of the fitted dose curve at least 0.9, where 1 is the maximum). The method in brief: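 Chemicals (0.002–200 uM) were first incubated 2 h with alginate-immobilized phenobarbital/beta-naphthoflavone-induced male rat liver S9; conditioned medium then went onto VM7Luc4E2 cells for 24 h, with viability read by protease-substrate fluorescence, fitted bidirectionally.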

The nature of experiment [14]: CCTE_Deisenroth_AIME_96WELL_CTox_Inactive: Cytotoxicity Assessment (CTOX) in CCTE's 96-well Estrogen Receptor Transactivation Assay without AIME metabolic competence (metabolism negative), Deisenroth Lab (AID 2284029; active means hit-call score of the fitted dose curve at least 0.9, where 1 is the maximum). In a few lines: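 Chemicals (0.002 - 200 uM, 10 points) incubated 2 h with alginate-water microspheres (no S9), then medium moved onto VM7Luc4E2 cells for 24 h. Viability by protease-substrate cleavage to fluorescent probe; bidirectional fitting.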

Take `c1cc(-c2cnn3cc(-c4ccc(OCCN5CCCCC5)cc4)cnc23)ccn1`: the AC50 in experiment [1] was 20 µM (active); in experiment [2], 20 µM (active); in experiment [3], 24.6 µM (active); in experiment [4], 5.11 µM (active); in [5], 30.1 µM (active); in experiment [6] it was 24.1 µM (active). The AC50 in experiment [7] is 1.44 µM (active); in experiment [8], 20 µM (active); in experiment [10], 3.94 µM (active); in experiment [11] it was 3.02 µM (active); in experiment [12], 3.39 µM (active). Besides, the compound was called inactive in [9].

`CC/C(=C(\c1ccc(O)cc1)c1ccc(OCCN(C)C)cc1)c1ccccc1`: the AC50 in [13] is 57.8 µM (active); in experiment [14] it was 57.6 µM (active).
